Cruzain noTriton = blocks cruzain activity in detergent-free assay; Potency, µM, usual class: inhibitors; purified cruzain, Z-FR-AMC fluorescence, no detergent; AID 1476; 200,000 compounds, 2.3% hits; further: nearly all actives have a fitted effect of over 40% in size
Target sequence (P25779 123-467 limits assumed): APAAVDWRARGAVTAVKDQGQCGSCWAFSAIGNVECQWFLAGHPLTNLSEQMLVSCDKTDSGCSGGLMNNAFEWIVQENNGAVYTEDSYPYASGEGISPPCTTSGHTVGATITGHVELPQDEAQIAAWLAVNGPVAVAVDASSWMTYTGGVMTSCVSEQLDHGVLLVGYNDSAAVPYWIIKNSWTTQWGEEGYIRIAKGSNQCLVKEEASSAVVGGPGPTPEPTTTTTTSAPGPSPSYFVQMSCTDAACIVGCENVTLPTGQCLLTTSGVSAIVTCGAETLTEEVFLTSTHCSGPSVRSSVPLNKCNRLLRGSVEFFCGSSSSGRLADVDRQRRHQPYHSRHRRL
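Detergent-free condition (0.00005% Triton X-100) in acetate buffer pH 5.5 with DTT. 1.5 nM enzyme and compound were pre-mixed 15 min, then 2 uM Z-FR-AMC substrate added; reaction progress from fluorescence change between first and third reads (60 s).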
Cruzain inh Det = blocks cruzain activity in presence of Triton detergent. purified cruzain, Z-FR-AMC fluorescence, 0.01% Triton. P25779. AID 1478. Potency, µM, hits mostly inhibitors. 200,000 compounds, 0.43% hits; further: nearly all actives have a fitted effect of over 40% in size
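Compounds were screened in titration against cruzain (1.5 nM) with 0.01% Triton X-100 to counter colloidal aggregation. Activity was the AMC fluorescence increase over 60 s after adding 2 uM Z-FR-AMC at pH 5.5.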
Numbers stand for hits; – = inactive; ? = inconclusive. Sampled rows, rich in hits. Any-hit rate of the full collection: about 2.4%. The call rests on the fitted dose curve; in most records, active means well fitted curve in the direction sought with a large enough effect; inconclusive means small, poorly fitted or top-dose-only effect, or another doubt; inactive means no such curve, though single readings can be large; an effect the other way counts as inactive or inconclusive.

SMILES	Cruzain noTriton	Cruzain inh Det
O=C(Nc1nnc(CCc2ccccc2)s1)c1cccs1	?	–
Cc1ccc(-c2nnn(CC(=O)Nc3ccc(S(=O)(=O)N4CCC(C)CC4)cc3)n2)cc1	10µM	–
Cc1cc(C)c2c(c1)/C(=N/NC(=S)Nc1ccc(F)cc1)CCC2	16µM	–
O=C(NCCCN1CCN(c2ccccc2F)CC1)c1sc2ncccc2c1-n1cccc1	–	–
Cc1ccc(-n2ncc3c(N4CCN(C)CC4)ncnc32)cc1C	–	–
O=c1[nH]c(N/N=C/c2ccccc2Br)nnc1-c1ccccc1	12.6µM	–
O=C(Nc1ccc(NC(=O)c2cccs2)cc1)c1ccc(Br)o1	25µM	–
COc1ccc(NC(=O)CSCc2cnn(-c3ccccc3)c2-n2cccc2)cc1	–	–
CCOc1ccccc1CNC(=O)c1ccc2nc(N3CCC(C)CC3)sc2c1	–	–
Cc1ccc(CNC(=O)CN2C(=O)CC(c3ccc(C)c(C)c3)=Nc3ccccc32)cc1	–	–
O=C(/C=C/c1ccco1)NC(=S)Nc1cccc(-c2nc3ccccc3o2)c1	10µM	–
O=C1CCC/C(=N/NC(=O)c2ccc(CN3c4cccc5cccc(c45)S3(=O)=O)cc2)C1	–	–
CCc1ccc(-c2nn[nH]n2)cc1	–	–
O=C(COc1ccccc1[N+](=O)[O-])N1CCC(c2nc3ccccc3o2)CC1	–	–
Cc1cc(=O)oc2c(N)c(O)ccc12	–	–
CNc1nc(-c2ccc(N(C)C)cc2)nc2ccccc12	–	–
O=C1c2cccc(O)c2C(=O)c2c(O[C@@H]3O[C@H](CO)[C@@H](O)[C@H](O)[C@@H]3O)cccc21	–	–
COc1cccc(NS(=O)(=O)c2cc(-c3cnc(C4CC4)o3)ccc2C)c1	–	–
CCCn1c(=N)c(C(=O)NCc2cccnc2)cc2c(=O)n3cc(C)ccc3nc21	–	–
Cc1ccc2nc3c(cc(C(=O)NCc4cccnc4)c(=N)n3C(C)C)c(=O)n2c1	?	31.6µM
Cc1ccc(S(=O)(=O)N(CC(=O)Nc2ccc(Cl)c([N+](=O)[O-])c2)C2CCCCC2)cc1	13µM	–
Cc1cccc(OCC(=O)NCCc2nc3ccccc3[nH]2)c1C	–	4µM
O=C(Nc1ccc(Cl)c(Cl)c1)Nc1ccc(N2CCCC2)c(S(=O)(=O)Nc2ccccc2Cl)c1	?	–
CCOc1ccc(C2=C(C=Nc3c(C)n(C)n(-c4ccccc4)c3=O)C(c3ccc(F)cc3)c3ccccc3O2)cc1 (stereo not drawn)	3.2µM	–
O=C(COc1ccc(F)cc1)Nc1ccc2nc(SCC(=O)N3CCOCC3)sc2c1	?	–
SMILES	Cruzain noTriton	Cruzain inh Det
CCOC(=O)c1c(NC(=O)c2cc(=O)c3c(C)cc(C)cc3o2)sc(C(C)=O)c1C	–	–
COc1ccc(NC(=O)N2CCc3c(sc4c3CCCC4)C2c2ccccc2OC)cc1 (stereo not drawn)	?	–
CC1CCC(C(C)C)[C@H](OC(=O)c2ccccc2)C1 (stereo partly drawn)	–	–
Clc1ccc2nc(N3CCN(c4ccccc4)CC3)sc2c1	20µM	–
O=C(CNC(=O)C(c1ccccc1)c1ccccc1)OCC(=O)c1cccs1	13µM	20µM
N#CC1(Cc2ccc([N+](=O)[O-])cc2)c2ccccc2C=CN1C(=O)c1ccccc1 (stereo not drawn)	25µM	–
O=C(NCCc1ccc(Cl)cc1)c1c2c(nc3ccccc13)C(=O)N(C1CCCCC1)C2	–	–
COc1ccc(-n2c(C)cc(-c3csc(N)n3)c2C)cc1	20µM	–
Cc1cccc2nc(CSc3nc4ccc([N+](=O)[O-])cc4[nH]3)c(Br)n12	3.2µM	–
COc1ccc(NCc2nnc(SCC(=O)Nc3nc(-c4ccccc4)cs3)n2-c2ccccc2)cc1	25.1µM	–
N#C/C(=C\C=C\c1ccccc1)c1nc(-c2ccc3c(c2)OCO3)cs1	25µM	–
CCc1ccccc1NC(=O)CN1C(=O)CCc2cc(S(=O)(=O)N3CCCCC3)ccc21	–	–
CC(=O)N1CCC2(CC1)CCN(c1ncccn1)CC2	–	–
O=C(CN1CCN(CCN2C(=O)c3cccc4cccc(c34)C2=O)CC1)c1ccc(F)cc1	?	–
CC1CCCN(CCOc2ccc(Br)cc2)C1 (stereo not drawn)	–	–
COc1cccc(-c2nc3c(c(SCc4ccccc4Cl)n2)Cc2c(CO)cnc(C)c2O3)c1	–	–
Cc1ccc(NC(=O)CN2C(=O)CSc3ccc(S(=O)(=O)N(C)C)cc32)c(C)c1	–	–
COc1cc(NS(=O)(=O)c2cnc(N)nc2)cc(OC)c1	–	–
Cc1ccc(/C=N/NC(=O)c2cc3c(ccc4ccccc43)o2)cc1[N+](=O)[O-]	6.3µM	–
Cc1ccc(/C=C(\C#N)C(=O)Nc2cccc(Br)c2)o1	12.6µM	–
CN1C(=O)/C(=C/c2cc(N=Nc3ccccc3)ccc2O)SC1=S	16µM	–
CC(C)c1ccc(NC(=O)C(Cc2ccccc2)NS(=O)(=O)c2ccc3c(c2)CCC(=O)N3)cc1 (stereo not drawn)	–	–
Cc1sc2c(c1C)CN(C(C)(C)C)CN2C(=O)c1ccccc1	25µM	–
CCc1ccc(OCC(=O)N(Cc2ccc(Cl)cc2)C2CCS(=O)(=O)C2)cc1 (stereo not drawn)	?	–
CCOc1ccc(/C=N/NC(=O)Cc2csc(Nc3cccc(C(F)(F)F)c3)n2)c(OCC)c1	?	–
SMILES	Cruzain noTriton	Cruzain inh Det
Cc1ccc(C)c(NC(=O)C(Sc2nc3ccccc3c(=O)n2CC(C)C)c2ccccc2)c1 (stereo not drawn)	20µM	–
CCCn1c(C)cc(/C=C(\C#N)C(=O)OCC(=O)Nc2ccc(OC)c(Cl)c2)c1C	–	–
O=C(/C=C/c1cccs1)c1ccc(Br)cc1	–	–
Cc1cccc(NC(=O)CSc2nc3n[nH]c(C)c3c(=N)n2-c2cccc(Cl)c2)c1	?	–
COc1ccc(-n2nc3c(c2NC(=O)C(=O)NCc2ccccc2)CSC3)cc1	7.9µM	–
Cc1ccc2nc(SCC(=O)c3ccc4c(c3)OCO4)[nH]c2c1	?	–
CCSc1nnc2c(n1)OC=Nc1ccc(Br)cc1-2	–	–
Cc1ccc(C)c(NC(=O)CSc2nnc(-c3ccccc3)o2)c1	–	–
C=CCn1c(=NC(=O)c2sc3ccccc3c2Cl)sc2cc(S(N)(=O)=O)ccc21	20µM	–
CCN(CC)CCCNC(=O)c1ccc2c(c1)NC(=O)C(CS(=O)(=O)Cc1cccc(Br)c1)N2 (stereo not drawn)	–	–
CC(Sc1nnc2ccc3ccccc3n12)C(=O)Nc1ccc(Cl)cc1 (stereo not drawn)	–	–
O=S(=O)(c1ccccc1)N1CCN(c2nc3ccccc3s2)CC1	–	–
CCCC(=O)Nc1ccc(Cl)c(NC(=S)NC(=O)c2cc3ccccc3o2)c1	5µM	–
COc1cccc(-c2nc3ccccc3c(=O)o2)c1	–	–
Cn1c(=O)c2c(-c3ccccc3)n3c(c2n(C)c1=O)C(c1ccc([N+](=O)[O-])cc1)Nc1ccccc1-3 (stereo not drawn)	–	–
N#CNC(N)=Nc1ccc(Cl)cc1	–	–
Cc1ccc(C)c(NC(=O)C(=O)NCCc2csc3nc(-c4ccccc4C)nn23)c1	–	–
COc1ccc(NC(=O)Cn2c(=O)n(Cc3ccco3)c(=O)c3sc4ccccc4c32)cc1OC	?	–
Cc1cccc(C(C)C)c1NC(=O)Cn1c(=O)oc2cc(S(=O)(=O)N3CCCC3)ccc21	–	–
COc1cc(/C=C(\C#N)c2nc3ccc(C)cc3[nH]2)c([N+](=O)[O-])cc1OC	?	–

Source: PubChem BioAssay
